High-throughput results from PubChem.
A selection: hits, their analogues and other compounds. The true share with any hit is near 6.4%.
Luc counter = blocks Kinase-Glo luciferase, a counter-screen artifact | Q27757 | Potency, µM (top dose mostly 38.3 µM), for inactives: top-dose activity change, negative = inhibition, usual class: inhibitors | Kinase-Glo luciferase, ATP luminescence, 8 min | 200,000 tested, 0.28% active; note: nearly all actives have a fitted effect of over 60% in size
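Compound is pinned into ATP-containing buffer (10 uM ATP, imidazole pH 7.2, 7 mM MgCl2). Kinase-Glo luciferase reagent is then added. Light output is recorded following an 8-min room-temperature incubation.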
VP16 counter = inhibits Gal4-VP16 luciferase reporter, ROR gamma counter-screen | Potency, µM (highest dose often 53.6 µM), for the others: top-dose activity, negative = inhibition, hits mostly inhibitors | 310,000 tested, 3.5% active | Drosophila S2 Gal4-VP16 UAS-luciferase, luminescence, 20 h;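 note: Gal4-VP16 expression switched on by copper sulfate through the metallothionein promoter; nearly all actives have a fitted effect of over 50% in size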
RORgamma inh = inhibitors of mouse ROR gamma transcriptional activity; 310,000 tested, 5.4% active; Potency, µM (highest dose often 53.6 µM), without a hit: top-dose activity change, negative = inhibition, actives largely listed as inhibitors; AID 2551; P51450; Drosophila S2 Gal4-RORgamma UAS-luciferase reporter, 20 h; note: nearly all actives have a fitted effect of over 60% in size
Target sequence (P51450 whole entry, looked up, the tested form may be a part): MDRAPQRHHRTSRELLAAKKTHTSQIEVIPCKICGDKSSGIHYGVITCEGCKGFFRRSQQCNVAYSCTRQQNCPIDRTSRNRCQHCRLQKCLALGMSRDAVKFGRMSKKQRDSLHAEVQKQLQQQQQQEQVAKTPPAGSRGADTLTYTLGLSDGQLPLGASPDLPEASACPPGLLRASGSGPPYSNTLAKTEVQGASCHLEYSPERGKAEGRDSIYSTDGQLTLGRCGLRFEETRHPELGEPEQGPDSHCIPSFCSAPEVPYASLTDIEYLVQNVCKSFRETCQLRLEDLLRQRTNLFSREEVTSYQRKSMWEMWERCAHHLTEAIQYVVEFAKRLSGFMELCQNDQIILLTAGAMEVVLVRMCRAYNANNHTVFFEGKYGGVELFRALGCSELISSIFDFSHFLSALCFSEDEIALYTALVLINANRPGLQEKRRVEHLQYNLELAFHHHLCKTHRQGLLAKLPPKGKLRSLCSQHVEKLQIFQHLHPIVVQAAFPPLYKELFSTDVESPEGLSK
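Luminescence from a UAS-regulated Photinus luciferase reporter in stably transfected Drosophila Schneider cells is measured; decreased signal marks ROR gamma inhibition. Fusion expression is induced by 700 uM copper sulfate for 20 hr.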
Active calls of the source: *; ? = inconclusive; . = not tested or not shown; [ ] = another dose, or the depositor's remark. Calls come from the whole dose curve; as a rule, active = well fitted curve in the direction sought with a large enough effect; inconclusive = small, poorly fitted or top-dose-only effect, or another doubt; inactive = no such curve, though single readings can be large; an effect the other way counts as inactive or inconclusive. % is set by controls: 0 for no effect and ±100 for the full control effect; potency is the fitted concentration of half-maximal effect.

SMILES	Luc counter	VP16 counter	RORgamma inh
CCn1ccnc1CN1CCCC(C(=O)c2cc(C)c(OC)c(C)c2)C1 (centres undefined)	-1.1%	11.2µM*	2.51µM*
CCn1ccnc1CN1CCCC(C(=O)c2cc(Cl)ccc2OC)C1 (centres undefined)	-2.7%	-27.1%	21.2%
CC(=O)OC1C(=O)[C@]2(C)C(O)CC3OC[C@]3(OC(C)=O)C2[C@@H](OC(=O)c2ccccc2)[C@]2(O)CC(O)C(C)=C1C2(C)C (some centres undefined)	0.0%	-12.1%	-21.8%
CCN1C[C@]2(COC(=O)c3ccccc3N3C(=O)C[C@H](C)C3=O)CC[C@H](OC)[C@@]34[C@@H]5C[C@H]6[C@H](OC)[C@H]5[C@](O)(C[C@@H]6OC)[C@@](O)([C@@H](OC)[C@@H]23)[C@@H]14	-1.2%	-1.9%	4.6%
O=C1CC2OCC=C3CN4CCC56c7ccccc7N1C5[C@H]2[C@H]3C[C@H]46 (some centres undefined) (tested in a mixture with another compound)	.	-4.4%	0.7%
O=C(C(=O)N1CCOCC1)c1cn(CCCOc2ccccc2)c2ccccc12	-3.6%	2.1%[10 µM]	28.2%
O=C(c1cccc(Cl)c1)C1CCCN(Cc2cccc3cnccc23)C1 (centres undefined)	.	-27.8%	7.08µM*
CN(C)C(=O)Nc1cccc(C(F)(F)F)c1	.	2.5%	9.5%
CCOP(=S)(OCC)SCn1c(=O)oc2cc(Cl)ccc21	-0.2%	-19.5%	38.4%
O=C(O)CBr	.	5.9%	-0.9%
C[C@@H]1[C@@H](C)N1C[C@H](O)Cn1ccnc1[N+](=O)[O-] (some centres undefined)	1.9%[7.66 µM]	.	.
OC[C@H]1O[C@@H](n2cnc3cc(Cl)c(Cl)cc32)[C@H](O)[C@H]1O	.	7.94µM*	?
O=C(O)c1cc[c]([Hg][S]c2ncnc3nc[nH]c23)cc1	0.0%[7.66 µM]	.	.
CC(C)(C)C(=O)CP(=O)(O)O	0.9%[7.66 µM]	.	.
CC/C(=N\NC(=O)c1ccccc1O)c1c(O)n(C2CCCCC2)c(=O)[nH]c1=O	.	8.91µM*	2.51µM*
CC(=O)c1cn(CCCOc2ccccc2)c2ccccc12	-2.6%	6.31µM*	?
NS(=O)(=O)c1ccc(-c2ccc([As](=O)(O)O)cc2)cc1	-3.3%[7.66 µM]	.	.
S=P(C1CCCCC1)(C1CCCCC1)[C@H](c1cccnc1)N1CCCC1	-3.4%[7.66 µM]	.	.
CC(C)n1c(N2CCN(S(=O)(=O)c3cccc([N+](=O)[O-])c3)CC2)nc2ccccc21	.	-0.2%	?
